Some test systems named below: SR leukemia; RPMI-8226 leukemia; OVCAR-8 ovarian; OVCAR-5 ovarian; OVCAR-4 ovarian; SK-OV-3 ovarian; IGROV1 ovarian; OVCAR-3 ovarian; HS 578T breast; NCI/ADR-RES ovarian; T-47D breast; BT-549 breast; MDA-MB-435 melanoma; SW-620 colon; MCF7 breast; HCT-116 colon; HCC-2998 colon; KM12 colon.
What all share (test): NCI-60 one-dose screen, 48 h (100 = growth as untreated, 0 = no growth, -100 = all killed)
What all share (settings): 10 µM unless noted

The values below come from PubChem BioAssay (NCI).

About 83,000 compounds went through this panel and 20% of them were active in at least one assay; those are over-represented in the sample as a whole.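 Negative percent growth values reflect cell death: -40 means 40% of the cells present at the start died, and -100 means all died.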 Unmarked numbers belong to inactive results. Calls of active or inactive are those of the source. Rule for the calls: active = growth percent below 10; inactive = the rest.

`O=S(=O)(NCCCNc1nccc(-c2[nH]c(-c3ccccc3)nc2-c2ccc(F)c(O)c2)n1)c1ccccc1`: the growth with SR leukemia was 51.5%; with RPMI-8226 leukemia, 48.9%; in the experiment on OVCAR-8 ovarian, 90.2%; in the experiment with OVCAR-5 ovarian, 155%; with OVCAR-4 ovarian it was 118%; in the experiment on SK-OV-3 ovarian it was 121%. In addition, the growth in the experiment with IGROV1 ovarian was 114%; in the experiment with OVCAR-3 ovarian, 138%; with HS 578T breast, 116%; in the experiment on NCI/ADR-RES ovarian, 108%; in the experiment with T-47D breast, 90.1%; with BT-549 breast it was 112%. The growth in the experiment with MDA-MB-435 melanoma is 51%; in the experiment on SW-620 colon, 133%; with MCF7 breast, 94.9%; in the experiment with HCT-116 colon it was 77.9%; with HCC-2998 colon, 126%; in the experiment on KM12 colon, 98.8%.
Turning to `Cc1nc(N)sc1-c1csc(Nc2ccc(C(F)(F)F)cc2)n1`, the growth in the experiment with SR leukemia was 18.9%; in the experiment with RPMI-8226 leukemia, 26.6%; in the experiment on OVCAR-8 ovarian it was 49.4%; in the experiment on OVCAR-5 ovarian, 32.2%; in the experiment on OVCAR-4 ovarian, 42.7%; in the experiment on SK-OV-3 ovarian, 65.5%. In addition, the growth in the experiment on IGROV1 ovarian is 18.9%; with OVCAR-3 ovarian, 20.8%; with HS 578T breast, 32.4%; with NCI/ADR-RES ovarian, 27.3%; in the experiment with T-47D breast it was -0.894% (active); with BT-549 breast, -12% (active). The growth with MDA-MB-435 melanoma was 37.8%; in the experiment on SW-620 colon it was 20.6%; with MCF7 breast, 17.3%; with HCT-116 colon, 20.6%; with HCC-2998 colon it was 21%; in the experiment on KM12 colon it was 10.4%.
Consider `O=C(Nc1ccccc1)Nc1nc2ccc([N+](=O)[O-])cc2[nH]1`, for which the growth is 70.4% in the experiment on SR leukemia; 46.1% with RPMI-8226 leukemia; 66.9% in the experiment on OVCAR-8 ovarian; 75.2% in the experiment on OVCAR-5 ovarian; 23.5% in the experiment with OVCAR-4 ovarian; 73.4% with SK-OV-3 ovarian. The growth with IGROV1 ovarian is 45.9%; in the experiment with OVCAR-3 ovarian, 38.3%; in the experiment with HS 578T breast, 75.5%; with NCI/ADR-RES ovarian it was 69.1%; in the experiment on T-47D breast, 14.7%; with BT-549 breast it was 77.8%. Besides, the growth was 55.3% in the experiment with MDA-MB-435 melanoma; 56% in the experiment on SW-620 colon; 53.7% in the experiment with MCF7 breast; 39.4% in the experiment on HCT-116 colon; 60.4% in the experiment with HCC-2998 colon; 45.2% with KM12 colon.
On to `COc1ccc(NC(=O)CCCCCCNC(=O)C(O)(O)C(F)(F)F)cc1`, for which the growth was 15% in the experiment with SR leukemia; 25.1% in the experiment with RPMI-8226 leukemia; 22.3% with OVCAR-8 ovarian; 31.3% in the experiment with OVCAR-5 ovarian; 77.7% in the experiment on OVCAR-4 ovarian; 4.07% (active) in the experiment on SK-OV-3 ovarian. For the same molecule, the growth is 62.4% in the experiment with IGROV1 ovarian; 49.1% in the experiment with OVCAR-3 ovarian; 56.9% with HS 578T breast; 49.8% in the experiment with NCI/ADR-RES ovarian; 18.7% with T-47D breast; 76.4% with BT-549 breast. For the same molecule, the growth in the experiment on MDA-MB-435 melanoma was 38.8%; in the experiment with SW-620 colon it was 10.2%; with MCF7 breast, 38.4%; with HCT-116 colon it was 7.44% (active); in the experiment with HCC-2998 colon, 55.9%; in the experiment with KM12 colon, 41.6%.
With `Cc1[nH]c(C(=O)Nc2ccccc2OCc2cccc(C(=O)NC3CCCNC3)c2)c(Cl)c1Cl` (centres undefined), the growth with SR leukemia is -30.5% (active); in the experiment on RPMI-8226 leukemia, -19.1% (active); in the experiment with OVCAR-8 ovarian, -44.3% (active); in the experiment on OVCAR-5 ovarian it was -87.8% (active); with OVCAR-4 ovarian, -73.4% (active); in the experiment with SK-OV-3 ovarian it was 108%. Besides, the growth with IGROV1 ovarian was -71.3% (active); in the experiment on OVCAR-3 ovarian, -85.7% (active); with HS 578T breast, 93%; with NCI/ADR-RES ovarian, -2.67% (active); with T-47D breast, -9.08% (active); in the experiment with BT-549 breast it was 98.8%. Further, the growth in the experiment with MDA-MB-435 melanoma was -80.2% (active); in the experiment with SW-620 colon, -68.8% (active); in the experiment on MCF7 breast, -77.8% (active); in the experiment with HCT-116 colon it was -67% (active); with HCC-2998 colon it was -90% (active); with KM12 colon, -78.4% (active).
Turning to `C=C(C)[C@@H]1CC[C@]2(C(=O)N3CCN(C)CC3)CC[C@]3(C)[C@H](CC[C@@H]4[C@@]5(C)CC[C@H](OP(=O)(OCC)OCC)C(C)(C)[C@@H]5CC[C@]43C)[C@@H]12`, the growth in the experiment with SR leukemia was -26.6% (active); in the experiment on RPMI-8226 leukemia, 35.2%; in the experiment on OVCAR-8 ovarian, 84.3%; in the experiment on OVCAR-5 ovarian it was 105%; in the experiment on OVCAR-4 ovarian, 91.2%; in the experiment with SK-OV-3 ovarian, 104%. Further, the growth in the experiment with IGROV1 ovarian was 92.9%; with OVCAR-3 ovarian, 100%; with HS 578T breast it was 87.6%; in the experiment on NCI/ADR-RES ovarian, 82.4%; in the experiment on T-47D breast it was 87.8%; with BT-549 breast, 93.9%. Besides, the growth in the experiment on MDA-MB-435 melanoma is 94.2%; in the experiment on SW-620 colon, 82%; in the experiment on MCF7 breast, 68.9%; with HCT-116 colon it was 24%; in the experiment with HCC-2998 colon it was 94.4%; in the experiment on KM12 colon it was 94.4%.
`CC(C)NC(=O)c1cc(-c2ccc(NC(=O)Nc3ccc(F)cc3)cc2)nc2cccnc12`: the growth in the experiment with SR leukemia is 94.3%; in the experiment on RPMI-8226 leukemia it was 109%; in the experiment with OVCAR-8 ovarian it was 105%; in the experiment on OVCAR-5 ovarian, 109%; in the experiment on OVCAR-4 ovarian it was 104%; in the experiment on SK-OV-3 ovarian, 112%. For the same molecule, the growth in the experiment with IGROV1 ovarian is 110%; with OVCAR-3 ovarian, 115%; in the experiment on HS 578T breast, 109%; with NCI/ADR-RES ovarian it was 104%; in the experiment on T-47D breast, 97.8%; with BT-549 breast it was 104%. Besides, the growth with MDA-MB-435 melanoma is 98.7%; in the experiment on SW-620 colon, 108%; with MCF7 breast, 79.9%; in the experiment with HCT-116 colon it was 95.5%; in the experiment on HCC-2998 colon it was 108%; with KM12 colon it was 95.7%.
As to `Cn1cc(-c2cc3ncnc(Nc4ccc(NC(=O)Nc5cc(C(C)(C)C)on5)cc4)c3s2)cn1`, the growth was 22.3% in the experiment with SR leukemia; 5.73% (active) with RPMI-8226 leukemia; 44.2% in the experiment with OVCAR-8 ovarian; 30.4% with OVCAR-5 ovarian; 41% with OVCAR-4 ovarian; 20.4% with SK-OV-3 ovarian. The growth is 19.8% in the experiment with IGROV1 ovarian; 54.9% in the experiment on OVCAR-3 ovarian; 14.9% with HS 578T breast; 61.6% in the experiment with NCI/ADR-RES ovarian; 1.81% (active) in the experiment on T-47D breast; 16.4% in the experiment with BT-549 breast. For the same molecule, the growth is 17.5% with MDA-MB-435 melanoma; 24.4% with SW-620 colon; 18.5% in the experiment with MCF7 breast; 12.7% in the experiment on HCT-116 colon; 74.1% in the experiment with HCC-2998 colon; 15.7% in the experiment with KM12 colon.
